# Results filed as inconclusive are left out. Entries that show only a call come without a potency. Calls of active or inactive are those of the source. Unless noted, calls come from the whole dose curve; as a rule, active = well fitted curve in the direction sought with a large enough effect; inconclusive = small, poorly fitted or top-dose-only effect, or another doubt; inactive = no such curve, though single readings can be large; an effect the other way counts as inactive or inconclusive.
# Assays:
# [1] = P-glycoprotein substrates identified in KB-8-5-11 adenocarcinoma cell line, qHTS therapeutic library screen (AID 1346987); note: nearly all actives have a fitted effect of over 65% in size; note: potency is the fitted concentration of half-maximal effect
# Outline: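 In this qHTS, P-gp-rich KB-8-5-11 cells received library compounds across a concentration range. Viability was quantified by luminescence after 72 h at 37 degree C.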
# [2] = NS1 protein of Zika virus - qHTS assay to identify small molecule inhibitors in human HEK 293 cells (AID 1347053); note: series mostly up to about 46 µM; nearly all actives have a fitted effect of over 55% in size
# Outline: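 Readout was TR-FRET using paired anti-NS1 antibodies after 24 h infection of HEK 293 cells with ZIKV MR766 (MOI = 0.5). Compound preceded virus by 1 h; reduced signal reflects lower NS1 expression.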
# [3] = qHTS for Inhibitors of the Functional Ribonucleoprotein Complex (vRNP) of Lassa (LASV) Arenavirus: LASV Primary Screen - GLuc reporter signal (AID 1347082; calls by dose curve; tested in HEK293 reporter line; note: series mostly up to about 57 µM; nearly all actives have a fitted effect of over 60% in size)
# [4] = qHTS for Inhibitors of the Functional Ribonucleoprotein Complex (vRNP) of Lassa (LASV) Arenavirus: Viability assay - alamar blue signal for LASV Primary Screen (AID 1347083; calls by dose curve; tested in HEK293 reporter line; note: series mostly up to about 57 µM; nearly all actives have a fitted effect of over 80% in size)
# [5] = qHTS for Inhibitors of the Functional Ribonucleoprotein Complex (vRNP) of Lymphocytic Choriomeningitis Arenaviruses (LCMV): Viability assay - alamar blue signal for LCMV Primary Screen (AID 1347085; calls by dose curve; tested in HEK293 reporter line; note: series mostly up to about 57 µM; nearly all actives have a fitted effect of over 80% in size)
# [6] = target: Nucleoprotein (Lymphocytic choriomeningitis virus (strain Armstrong)) (UniProt P09992); test: qHTS for Inhibitors of the Functional Ribonucleoprotein Complex (vRNP) of Lymphocytic Choriomeningitis Arenaviruses (LCMV): LCMV Primary Screen - GLuc reporter signal (AID 1347086; calls by dose curve; note: series mostly up to about 57 µM; nearly all actives have a fitted effect of over 70% in size)
# [7] = qHTS of pediatric cancer cell lines to identify multiple opportunities for drug repurposing: Primary screen for TC32 cells (AID 1347089); note: nearly all actives have a fitted effect of over 60% in size
# Outline: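 Measured quantity: luminescence from CellTiter-Glo, reflecting metabolically active TC32 cells following 48 h of compound. Curves came straight from multi-point titrations, with 8 or 11 points in primary and 11 in confirmatory screening.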
# [8] = qHTS of pediatric cancer cell lines to identify multiple opportunities for drug repurposing: Primary screen for DAOY cells (AID 1347090); note: nearly all actives have a fitted effect of over 55% in size; note: potency is the fitted concentration of half-maximal effect
# Outline: (§1)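 Eight- or eleven-point concentration series, 48 h treatment at 37 degrees C in growth media; readout CellTiter-Glo luminescence. Potency and efficacy were taken from the concentration-response curves.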
# [9] = qHTS of pediatric cancer cell lines to identify multiple opportunities for drug repurposing: Primary screen for SJ-GBM2 cells (AID 1347091); note: potency is the fitted concentration of half-maximal effect
# Outline: as §1
# [10] = qHTS of pediatric cancer cell lines to identify multiple opportunities for drug repurposing: Primary screen for A673 cells (AID 1347092); note: nearly all actives have a fitted effect of over 45% in size; note: potency is the fitted concentration of half-maximal effect
# Outline: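 Cells are plated, rested 5 h, dosed by pintool, incubated 48 h, then lysed with CellTiter-Glo and read by luminescence. DMSO is the neutral control; bortezomib at 2.3 uM final is the positive control.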
# [11] = qHTS of pediatric cancer cell lines to identify multiple opportunities for drug repurposing: Primary screen for SK-N-MC cells (AID 1347093); note: potency is the fitted concentration of half-maximal effect
# Outline: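 Metabolically active cells were quantified by ATP-dependent luminescence (CellTiter-Glo, 15 min at room temperature) following 48 h treatment. Cells had been plated at 500-1,000 per well and settled for 5 h beforehand.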
# [12] = qHTS of pediatric cancer cell lines to identify multiple opportunities for drug repurposing: Primary screen for BT-37 cells (AID 1347094); note: potency is the fitted concentration of half-maximal effect
# Outline: (§2)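 500-1,000 cells/well; 5 h pre-incubation 37 °C/5% CO2; compound pinned; 48 h; CellTiter-Glo, 15 min RT; luminescence. MIPE 11-pt from 0.78 nM, NPC 8-pt from 0.59 nM final. Bortezomib 2.3 µM final as positive control.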
# [13] = qHTS of pediatric cancer cell lines to identify multiple opportunities for drug repurposing: Primary screen for NB-EBc1 cells (AID 1347095); note: potency is the fitted concentration of half-maximal effect
# Outline: as §2
# [14] = qHTS of pediatric cancer cell lines to identify multiple opportunities for drug repurposing: Primary screen for U-2 OS cells (AID 1347096); note: nearly all actives have a fitted effect of over 50% in size; note: potency is the fitted concentration of half-maximal effect
# Outline: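 Cells (500-1,000/well) in growth media were settled 5 h at 37 degrees C, then given compounds for 48 h. Viability was read as CellTiter-Glo luminescence. Primary runs used MIPE at 11 points (0.78 nM-46 µM) and NPC at 8 points (0.59 nM-46 µM); follow-ups used 11 points.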
# [15] = qHTS of pediatric cancer cell lines to identify multiple opportunities for drug repurposing: Primary screen for Saos-2 cells (AID 1347097); note: nearly all actives have a fitted effect of over 40% in size; note: potency is the fitted concentration of half-maximal effect
# Outline: as §2
# Sequence of Nucleoprotein (Lymphocytic choriomeningitis virus (strain Armstrong)) (P09992 whole entry, looked up): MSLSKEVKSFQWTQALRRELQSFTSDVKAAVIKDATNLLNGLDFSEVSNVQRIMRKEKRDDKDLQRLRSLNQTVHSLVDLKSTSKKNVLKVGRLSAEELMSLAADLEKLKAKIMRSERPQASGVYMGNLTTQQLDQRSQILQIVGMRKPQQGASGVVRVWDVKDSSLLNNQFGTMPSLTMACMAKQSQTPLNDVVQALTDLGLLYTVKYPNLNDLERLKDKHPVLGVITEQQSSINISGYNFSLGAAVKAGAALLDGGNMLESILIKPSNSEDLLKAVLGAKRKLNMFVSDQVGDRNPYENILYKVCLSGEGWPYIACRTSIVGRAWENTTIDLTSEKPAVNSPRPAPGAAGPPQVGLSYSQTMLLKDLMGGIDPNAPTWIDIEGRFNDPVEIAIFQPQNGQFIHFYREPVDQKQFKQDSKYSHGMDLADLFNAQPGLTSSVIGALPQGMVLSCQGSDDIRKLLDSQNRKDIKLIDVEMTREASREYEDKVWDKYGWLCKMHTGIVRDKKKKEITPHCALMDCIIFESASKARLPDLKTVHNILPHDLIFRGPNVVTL
SMILES,Potency [1],outcome [2],Potency [3],Potency [4],Potency [5],Potency [6],Potency [7],Potency [8],Potency [9],Potency [10],Potency [11],Potency [12],Potency [13],Potency [14],Potency [15]
CC(C)C[C@H](CN)CC(=O)O,inactive,inactive,inactive,inactive,inactive,inactive,inactive,inactive,inactive,inactive,23.5 µM (active),inactive,inactive,inactive,inactive
CN[C@@H](C)Cc1ccccc1,inactive,,inactive,inactive,inactive,inactive,,,,,,,,,
C=CCC1(C(C)CC)C(=O)NC(=O)NC1=O (configuration not stated),,inactive,inactive,inactive,inactive,inactive,inactive,inactive,inactive,inactive,inactive,inactive,inactive,inactive,inactive
Clc1ccccc1N1CCNCC1,,inactive,inactive,inactive,inactive,inactive,inactive,inactive,inactive,inactive,inactive,inactive,inactive,inactive,inactive
O=C(O)/C=C\C(=O)O,inactive,,inactive,inactive,inactive,inactive,,,,,,,,,
CCCOC(=O)c1cncn1C(C)c1ccccc1 (configuration not stated),,inactive,inactive,inactive,inactive,inactive,inactive,inactive,inactive,inactive,inactive,inactive,inactive,inactive,inactive
CN(C)CCc1c[nH]c2cccc(OP(=O)(O)O)c12,,inactive,inactive,inactive,inactive,inactive,inactive,inactive,inactive,inactive,inactive,inactive,inactive,inactive,inactive
C[C@]12CCC(=O)C=C1CC[C@@H]1[C@H]3CC[C@](C)(O)[C@@]3(C)CC[C@@H]12,31.6 µM (active),,inactive,inactive,,inactive,,,49 µM (active),,30.9 µM (active),,,,27.5 µM (active)
C[C@@H]1CC2=CC(=O)CC[C@@H]2[C@H]2CC[C@@]3(C)[C@@H](CC[C@]3(C)O)[C@@H]21,,inactive,inactive,inactive,inactive,inactive,inactive,inactive,inactive,inactive,inactive,inactive,inactive,inactive,inactive
O=C1CN=C(c2ccccc2)c2cc([N+](=O)[O-])ccc2N1,inactive,inactive,inactive,inactive,inactive,inactive,inactive,inactive,inactive,inactive,,inactive,inactive,inactive,
C#CC(O)(C=CCl)CC (configuration not stated),,inactive,inactive,inactive,inactive,inactive,inactive,inactive,inactive,inactive,inactive,inactive,inactive,inactive,inactive
COc1cccc(C(=O)CCN[C@@H](C)[C@H](O)c2ccccc2)c1,inactive,inactive,inactive,inactive,inactive,inactive,inactive,26.6 µM (active),inactive,,,inactive,,inactive,
C[C@](O)(CS(=O)(=O)c1ccc(F)cc1)C(=O)Nc1ccc(C#N)c(C(F)(F)F)c1,14.6 µM (active),inactive,,,inactive,inactive,inactive,0.743 µM (active),3.72 µM (active),2.96 µM (active),0.469 µM (active),19.3 µM (active),4.69 µM (active),14.8 µM (active),inactive
CCCCCCCCCC(=O)O[C@H]1CC[C@H]2[C@@H]3CCC4=CC(=O)CC[C@@H]4[C@H]3CC[C@]12C,6.51 µM (active),inactive,inactive,inactive,inactive,inactive,,inactive,inactive,inactive,inactive,inactive,inactive,inactive,inactive
CCOP(=S)(OCC)Oc1ccc2c(C)c(Cl)c(=O)oc2c1,,inactive,inactive,inactive,inactive,inactive,inactive,inactive,inactive,0.001 µM (active),inactive,inactive,,inactive,inactive
CC(Cc1ccccc1)NCCn1cnc2c1c(=O)n(C)c(=O)n2C (configuration not stated),,inactive,inactive,inactive,inactive,inactive,inactive,inactive,inactive,inactive,,inactive,inactive,inactive,inactive
CC(C(=O)c1ccccc1)N(C)C (configuration not stated),,inactive,inactive,inactive,inactive,inactive,inactive,inactive,inactive,inactive,inactive,inactive,inactive,inactive,inactive
COP(=S)(OC)SCN1C(=O)c2ccccc2C1=O,inactive,inactive,inactive,inactive,inactive,inactive,inactive,,inactive,,,inactive,inactive,inactive,
CCC(CC)(CNC(=O)CCCO)c1cccc(OC)c1,,inactive,inactive,inactive,inactive,inactive,inactive,inactive,inactive,inactive,inactive,inactive,inactive,inactive,inactive

# — PubChem BioAssay (NCATS)
